Assay [1] concerns Zika virus NS2B-NS3 protease (unlinked complex). The assay is described as follows: Primary screen GU Rhodamine qHTS for Zika virus inhibitors: Unlinked NS2B-NS3 protease assay (AID 1347159). Also: nearly all actives have a fitted effect of over 60% in size. The essentials: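 Noncovalent NS2B hydrophilic domain–NS3 protease domain complex (25 nM) preincubated 15 min at room temperature with compounds (up to 114 microM) in 10 mM Tris-HCl pH 8.0, 0.01% Tween 20; 1.5 microM Rhodamine110 substrate added, fluorescence change over 15 min fitted to Hill equation.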
Background: In qHTS, concentration-response curves come from the screen itself.

Assay [2] relates to Zika virus NS2B-NS3 protease (linked construct). In words: Primary screen NINDS Rhodamine qHTS for Zika virus inhibitors (AID 1347160). Also: nearly all actives have a fitted effect of over 55% in size. In short, it runs like this: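 Purified linked NS2B-NS3 protease (NS2B hydrophilic domain joined to NS3 protease by flexible linker), 25 nM in 10 mM Tris-HCl pH 8.0, 0.01% Tween 20. Compounds titrated, 15 min preincubation at room temperature; 1.5 microM Rhodamine110 substrate, FITC fluorescence change over 15 min.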

Structures are written as SMILES. Records with an inconclusive call do not appear. A call without a number means that no potency is given here. Values without a mark were called inactive. Activity calls are given as the source filed them. Calls follow the shape of the dose curve; as a rule, active = well fitted inhibition curve with a large enough effect; inconclusive = small, poorly fitted or top-dose-only effect; inactive = no such curve, though single readings can be large or run the other way.

48 compounds from PubChem BioAssay (NCATS) can be followed below.

With `O=C(OC1C=C(CO)C2C(OC3OC(CO)C(O)C(O)C3O)OC=CC12O)c1ccc(O)cc1` (stereo unspecified), the Potency result in assay [1] and in assay [2] was “inactive” in each case.

Take `O=C(O)/C=C/c1ccc(O[C@@H]2O[C@H](CO)[C@@H](O)[C@H](O)[C@H]2O)cc1`: the Potency result in assay [1] and in assay [2] was “inactive” throughout.

Take `CC(C)=CCC[C@](C)(O[C@@H]1O[C@H](CO)[C@@H](O)[C@H](O)[C@H]1O)[C@H]1CC[C@]2(C)[C@@H]1[C@H](O)CC1[C@@]3(C)CC[C@H](O)C(C)(C)C3[C@@H](O[C@@H]3O[C@H](CO)[C@@H](O)[C@H](O)[C@H]3O[C@@H]3O[C@@H](C)[C@H](O)[C@@H](O)[C@H]3O)C[C@]12C` (stereo partly specified): the Potency result in assay [1] and in assay [2] was “inactive” throughout.

As to `CCCN(CCN1CCN(c2ccccc2OC)CC1)C1CCc2ncsc2C1` (stereo unspecified), the Potency result in assay [1] and in assay [2] was “inactive” each time.

For `CC1(C)CC[C@]2(C(=O)O[C@@H]3O[C@H](CO)[C@@H](O)[C@H](O)[C@H]3O)CC[C@]3(C)C(=CCC4[C@@]5(C)C[C@H](O)[C@H](O[C@@H]6OC[C@@H](O)[C@H](O)[C@H]6O)[C@@](C)(CO)C5CC[C@]43C)C2C1` (stereo partly specified), the Potency entry in assay [1] and in assay [2] was “inactive” in each case.

Consider `Cc1cccc(NC(=O)CN2CCC(c3ccccn3)CC2)c1`, for which the Potency result in assay [1] and in assay [2] was “inactive” in each case.

Take `COC(=O)C1=CO[C@@H](O[C@@H]2O[C@H](CO)[C@@H](O)[C@H](O)[C@H]2O)[C@@H]2[C@@H](C)[C@@H](O)C(O)[C@H]12` (stereo partly specified): the Potency entry in assay [1] and in assay [2] was “inactive” each time.

As for `C[C@]1(OC(=O)/C=C/c2ccccc2)C[C@@H](O)[C@]2(O)C=CO[C@@H](O[C@@H]3O[C@H](CO)[C@@H](O)[C@H](O)[C@H]3O)[C@@H]21`, the Potency entry in assay [1] and in assay [2] was “inactive” throughout.

For `CCN=C1N[C@@H]2[C@@H](O)[C@H](O)[C@@H](CO)O[C@@H]2S1`, the Potency result in assay [1] and in assay [2] was “inactive” throughout.

In the case of `C=C1CC2C3(C)C=CC(=O)OC(C)(C)C3CC(OC(C)=O)C2(C)C2C(=O)OC(C)C(=O)C12C` (stereo unspecified), the Potency entry in assay [1] and in assay [2] was “inactive” in each case.

In the case of `C=C1CC[C@@]2(OC1)O[C@H]1CC3[C@@H]4CC=C5C[C@H](O[C@H]6OC[C@@H](O)C(O)[C@@H]6O[C@@H]6O[C@@H](C)[C@H](O)[C@@H](O[C@@H]7O[C@H](CO)[C@@H](O)[C@H](O)[C@H]7O)[C@H]6O)C[C@@H](O)[C@]5(C)C4CC[C@]3(C)[C@H]1[C@@H]2C` (stereo partly specified), the Potency result in assay [1] and in assay [2] was “inactive” throughout.

`COc1cccc(Cn2ncc3c4sc(S(C)=O)cc4n(C)c3c2=O)c1` (stereo unspecified): the Potency result in assay [1] and in assay [2] was “inactive” throughout.

With `CC(C)=CCC/C(C)=C/CO[C@@H]1O[C@H](CO[C@@H]2OC[C@](O)(CO)[C@H]2O)[C@@H](O)[C@H](O)[C@H]1O`, the Potency result in assay [1] and in assay [2] was “inactive” each time.

Consider `CC1=C2CC(=O)C(C)CC/C=C(\C)CC2(O)OC1=O` (stereo unspecified), for which the Potency result in assay [1] and in assay [2] was “inactive” throughout.

For `CN1CCc2cc(Cl)c(O)cc2[C@@H](c2cccc3c2OCC3)C1`, the Potency entry in assay [1] and in assay [2] was “inactive” throughout.

Turning to `Cc1nc(-c2cccnc2)sc1C(=O)Nc1ccccc1-c1cn2c(CN3CCOCC3)csc2n1`, the Potency result in assay [1] and in assay [2] was “inactive” throughout.

In the case of `COC(=O)C1=CO[C@@H](O[C@@H]2O[C@H](CO)[C@@H](O)[C@H](O)[C@H]2O)[C@@H]2[C@@H](CO)[C@@H](O)C(O)[C@H]12` (stereo partly specified), the Potency result in assay [1] and in assay [2] was “inactive” throughout.

Turning to `C=C1C[C@]23C[C@@]1(O)CC[C@H]2[C@@]12C=C[C@H](O)[C@@](C)(C(=O)O1)[C@H]2[C@@H]3C(=O)O`, the Potency result in assay [1] and in assay [2] was “inactive” throughout.

Turning to `C[C@H]1CC(=O)C2=C(C1)C(O)C(O)[C@@]1(O)[C@H]2C(=O)c2cccc(O)c2[C@@H]1O` (stereo partly specified), the Potency result in assay [1] and in assay [2] was “inactive” in each case.

In the case of `CC1(C)CC[C@]2(C(=O)O[C@@H]3O[C@H](CO)[C@@H](O)[C@H](O)[C@H]3O)CC[C@]3(C)C(=CCC4[C@@]5(C)C[C@H](O)[C@H](O[C@@H]6O[C@H](C(=O)O)[C@@H](O)[C@H](O)[C@H]6O)[C@@](C)(CO)C5CC[C@]43C)C2C1` (stereo partly specified), the activity change, negative = inhibition in assay [1] is 21.5% [at 19.1 µM]. In addition, the Potency result in assay [2] was “inactive”.

Consider `COC(=O)C1=CO[C@@H](O[C@@H]2O[C@H](CO)[C@@H](O)[C@H](O)[C@H]2O)[C@@H]2C(C)CC(=O)[C@]12O` (stereo partly specified), for which the Potency result in assay [1] and in assay [2] was “inactive” in each case.

`C=C1C2(C)CC3C4(C)OC(C5OC56C4=CC(=O)OC6(C)C)C3(C)C13C(=O)OC(C)C3(O)C2=O` (stereo unspecified): the Potency entry in assay [1] and in assay [2] was “inactive” throughout.

`Fc1ccccc1-c1nc2ccn(Cc3ccc(-c4ccc(C(F)(F)F)cc4C(F)(F)F)nn3)cc-2n1`: the Potency entry in assay [1] and in assay [2] was “inactive” in each case.

Regarding `NC(=O)NCCCC(NC(=O)Cc1ccccc1)C(=O)O` (stereo unspecified), the Potency result in assay [1] and in assay [2] was “inactive” each time.

On to `COc1cc(CO)cc(OC)c1O[C@@H]1O[C@H](CO)[C@@H](O)[C@H](O)[C@H]1O`, for which the Potency entry in assay [1] and in assay [2] was “inactive” in each case.

In the case of `Cc1cc(CNC(=O)c2cc(C(=O)NCc3ccc(F)c(C)c3)ncn2)ccc1F`, the Potency result in assay [1] and in assay [2] was “inactive” throughout.

As for `C#CCCCn1cc(-c2cccc3c2N[C@@H](C)CC(=O)N3)cn1`, the Potency result in assay [1] and in assay [2] was “inactive” throughout.

On to `Nc1ncnc2c1ncn2[C@H]1O[C@@H](C(=O)N2CCN(CC(=O)Nc3cccc4c3CNC4=O)CC2)[C@H](O)[C@@H]1O`, for which the Potency entry in assay [1] and in assay [2] was “inactive” in each case.

Regarding `COc1cc(C2CC(=O)Nc3c2cc(Br)c2ccccc32)cc(OC)c1OC` (stereo unspecified), the Potency result in assay [1] and in assay [2] was “inactive” throughout.

For `C=C(C)C(O)COc1ccc(CC(=O)O)cc1` (stereo unspecified), the Potency entry in assay [1] and in assay [2] was “inactive” throughout.

As to `C=C1C(OC(C)=O)[C@@]23CCC4[C@](C)(C(=O)O)CCC[C@@]4(C)[C@]2(O)CC[C@H]1C3` (stereo partly specified), the Potency entry in assay [1] and in assay [2] was “inactive” each time.

For the compound `CC(=O)OC1C(O)C(C)(O)C(/C=C/C(=O)O)C2(C)CCCC(C)(C)C12` (stereo unspecified), the Potency entry in assay [1] and in assay [2] was “inactive” throughout.

For the compound `CC(C)=CCC[C@](C)(O[C@@H]1O[C@H](CO[C@@H]2O[C@@H](CO)[C@H](O)[C@H]2O)[C@@H](O)[C@H](O)[C@H]1O)[C@H]1CC[C@]2(C)[C@@H]1[C@H](O)C[C@@H]1[C@@]3(C)CC[C@H](O[C@@H]4O[C@H](CO)[C@@H](O)[C@H](O)[C@H]4O[C@@H]4O[C@H](CO)[C@@H](O)[C@H](O)[C@H]4O)C(C)(C)[C@@H]3CC[C@]12C`, the Potency entry in assay [1] and in assay [2] was “inactive” throughout.

For `CCNC(=O)OC1CCN(c2nncc3cc(OC)c(OC)cc23)CC1`, the Potency result in assay [1] and in assay [2] was “inactive” throughout.

Regarding `NC1Nc2ccccc2C1(N)CC1NC(=O)C(Cc2ccccc2)NC(=O)C(Cc2ccccc2)NC1=O` (stereo unspecified), the Potency result in assay [1] and in assay [2] was “inactive” throughout.

`CC1(C)CC[C@]2(C(=O)O[C@@H]3O[C@H](CO[C@@H]4O[C@H](CO[C@@H]5O[C@H](CO)[C@H](O)[C@H](O)[C@H]5O)[C@@H](O)[C@H](O)[C@H]4O)[C@@H](O)[C@H](O[C@@H]4O[C@H](CO)[C@@H](O)[C@H](O)[C@H]4O)[C@H]3O)[C@H](O)C[C@]3(C)C(=CCC4[C@@]5(C)CC[C@H](O[C@@H]6OC[C@@H](O)[C@H](O)[C@H]6O)[C@@](C)(C(=O)O)C5CC[C@]43C)[C@@H]2C1` (stereo partly specified): the activity change, negative = inhibition in assay [1] was 8.5% [at 19.1 µM]. Also, the Potency result in assay [2] is “inactive”.

As for `C=C1CCC2(OC1)OC1CC3C4CC=C5CC(O)CC(O[C@@H]6OC[C@H](OC(=O)C(O)C(C)CC)[C@H](O)[C@H]6O[C@@H]6O[C@@H](C)[C@H](O)[C@@H](O)[C@H]6O)C5(C)C4CCC3(C)C1C2C` (stereo partly specified), the Potency result in assay [1] and in assay [2] was “inactive” throughout.

On to `Oc1ccc2c(-c3c(-c4ccccn4)nn4c3CCC4)ccnc2c1`, for which the Potency result in assay [1] and in assay [2] was “inactive” throughout.

As for `COC(=O)C(CC1(O)c2ccccc2N2C(=O)C(CC(C)C)NC21)n1cnc2ccccc2c1=O` (stereo unspecified), the Potency result in assay [1] and in assay [2] was “inactive” in each case.

As for `CC1CCC2(C(=O)O)CCC3(C)C(=CCC4C5(C)C[C@@H](O)[C@@H](O)C(C)(CO)C5CCC43C)C2C1(C)O` (stereo partly specified), the Potency result in assay [1] and in assay [2] was “inactive” each time.

With `C=CC(C)(CC/C=C(\C)C(=O)OC)OC1OC(COC(=O)CC(C)(O)CC(=O)O)C(O)C(O)C1O` (stereo unspecified), the Potency entry in assay [1] and in assay [2] was “inactive” in each case.

Consider `COC(=O)C1=CO[C@@H](O[C@@H]2O[C@H](CO)[C@@H](O)[C@H](O)[C@H]2O)[C@H]2[C@@H]1C=C[C@]21C=C([C@H](C)OC(=O)/C=C/c2ccc(O[C@@H]3O[C@H](CO)[C@@H](O)[C@H](O)[C@H]3O)cc2)C(=O)O1`, for which the Potency result in assay [1] and in assay [2] was “inactive” each time.

For the compound `CC(=O)OC1(C)CC(O)C2(O)C=COC(OC3OC(CO)C(O)C(O)C3O)C12` (stereo unspecified), the Potency result in assay [1] and in assay [2] was “inactive” throughout.

On to `C[C@]1(O)CC[C@@H]2C(C(=O)O)=CO[C@@H](O[C@@H]3O[C@H](CO)[C@@H](O)[C@H](O)[C@H]3O)[C@@H]21`, for which the Potency result in assay [1] and in assay [2] was “inactive” in each case.

Regarding `C=C[C@H]1[C@H](O[C@@H]2O[C@H](CO)[C@@H](O)[C@H](O)[C@H]2O)OC=C2C(=O)N3Cc4c([nH]c5ccccc5c4=O)[C@@H]3C[C@H]21`, the Potency result in assay [1] and in assay [2] was “inactive” in each case.

For `CC1=CC(=O)CC(C)(C)C1CO[C@@H]1O[C@H](CO)[C@@H](O)[C@H](O)[C@H]1O` (stereo partly specified), the Potency entry in assay [1] and in assay [2] was “inactive” each time.

Regarding `C[C@@H]1O[C@@H](O[C@H]2[C@H](O)[C@@H](O)[C@H](OC[C@H]3O[C@@H](OC(=O)[C@]45CCC(C)(C)C[C@H]4C4=CCC6[C@@]7(C)C[C@@H](O)[C@H](O)[C@@](C)(CO)C7[C@H](O)C[C@@]6(C)[C@]4(C)CC5)[C@H](O)[C@@H](O)[C@@H]3O)O[C@@H]2CO)[C@H](O)[C@H](O)[C@H]1O` (stereo partly specified), the Potency result in assay [1] and in assay [2] was “inactive” in each case.

Consider `O=C(NC1CCN(CC(F)(F)F)CC1)c1ccc(-c2cccc(F)c2)nc1`, for which the Potency result in assay [1] and in assay [2] was “inactive” throughout.
